Experimental findings from PubChem BioAssay are described below.

The nature of test [1]: small molecules captured by biotinylated probe aFSTL3 – biochemical, small-molecule microarray, fluorescence 635/667, stem cell growth factor project, primary screen (AID 1064).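 Note: measures binding of the biotinylated anti-FSTL3 antibody to printed compounds.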 Particulars: higher = more signal.
Test [2] can be described thus: binders from COS7 lysate, DM2A8 probe, primary screen, torsin A project, cell lysate, small-molecule microarray, fluorescence 635/667 (AID 1065). Particulars: higher = more signal, COS7 lysate expressing mutant human TOR1A.
The nature of test [3]: small molecules captured by biotinylated probe aFGF2 – biochemical, small-molecule microarray, fluorescence 635/667, stem cell growth factor project, primary screen (AID 1067).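 Note: measures binding of biotinylated aFGF2 protein to printed compounds on slides; z-score merges feature fluorescence and signal-to-noise across triplicate slides.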 Particulars: higher = more signal.
A short description of test [4]: small molecules captured by biotinylated probe aFGF10 – biochemical, small-molecule microarray, fluorescence 635/667, stem cell growth factor project, primary screen (AID 1071).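 Note: score merges 667 nm spot intensity and signal to noise from triplicate slides.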 Particulars: higher = more signal.
Test [5] deals with Neurogenic locus notch homolog protein 2 (Homo sapiens) (UniProt Q04721). Description: small molecules binding Notch2 protein – biochemical, small-molecule microarray, 635 nm fluorescence, stem cell growth factors, primary screen (AID 1073). Particulars: higher = more signal.
Neurogenic locus notch homolog protein 2 (Homo sapiens), sequence (Q04721 whole entry, looked up, canonical isoform): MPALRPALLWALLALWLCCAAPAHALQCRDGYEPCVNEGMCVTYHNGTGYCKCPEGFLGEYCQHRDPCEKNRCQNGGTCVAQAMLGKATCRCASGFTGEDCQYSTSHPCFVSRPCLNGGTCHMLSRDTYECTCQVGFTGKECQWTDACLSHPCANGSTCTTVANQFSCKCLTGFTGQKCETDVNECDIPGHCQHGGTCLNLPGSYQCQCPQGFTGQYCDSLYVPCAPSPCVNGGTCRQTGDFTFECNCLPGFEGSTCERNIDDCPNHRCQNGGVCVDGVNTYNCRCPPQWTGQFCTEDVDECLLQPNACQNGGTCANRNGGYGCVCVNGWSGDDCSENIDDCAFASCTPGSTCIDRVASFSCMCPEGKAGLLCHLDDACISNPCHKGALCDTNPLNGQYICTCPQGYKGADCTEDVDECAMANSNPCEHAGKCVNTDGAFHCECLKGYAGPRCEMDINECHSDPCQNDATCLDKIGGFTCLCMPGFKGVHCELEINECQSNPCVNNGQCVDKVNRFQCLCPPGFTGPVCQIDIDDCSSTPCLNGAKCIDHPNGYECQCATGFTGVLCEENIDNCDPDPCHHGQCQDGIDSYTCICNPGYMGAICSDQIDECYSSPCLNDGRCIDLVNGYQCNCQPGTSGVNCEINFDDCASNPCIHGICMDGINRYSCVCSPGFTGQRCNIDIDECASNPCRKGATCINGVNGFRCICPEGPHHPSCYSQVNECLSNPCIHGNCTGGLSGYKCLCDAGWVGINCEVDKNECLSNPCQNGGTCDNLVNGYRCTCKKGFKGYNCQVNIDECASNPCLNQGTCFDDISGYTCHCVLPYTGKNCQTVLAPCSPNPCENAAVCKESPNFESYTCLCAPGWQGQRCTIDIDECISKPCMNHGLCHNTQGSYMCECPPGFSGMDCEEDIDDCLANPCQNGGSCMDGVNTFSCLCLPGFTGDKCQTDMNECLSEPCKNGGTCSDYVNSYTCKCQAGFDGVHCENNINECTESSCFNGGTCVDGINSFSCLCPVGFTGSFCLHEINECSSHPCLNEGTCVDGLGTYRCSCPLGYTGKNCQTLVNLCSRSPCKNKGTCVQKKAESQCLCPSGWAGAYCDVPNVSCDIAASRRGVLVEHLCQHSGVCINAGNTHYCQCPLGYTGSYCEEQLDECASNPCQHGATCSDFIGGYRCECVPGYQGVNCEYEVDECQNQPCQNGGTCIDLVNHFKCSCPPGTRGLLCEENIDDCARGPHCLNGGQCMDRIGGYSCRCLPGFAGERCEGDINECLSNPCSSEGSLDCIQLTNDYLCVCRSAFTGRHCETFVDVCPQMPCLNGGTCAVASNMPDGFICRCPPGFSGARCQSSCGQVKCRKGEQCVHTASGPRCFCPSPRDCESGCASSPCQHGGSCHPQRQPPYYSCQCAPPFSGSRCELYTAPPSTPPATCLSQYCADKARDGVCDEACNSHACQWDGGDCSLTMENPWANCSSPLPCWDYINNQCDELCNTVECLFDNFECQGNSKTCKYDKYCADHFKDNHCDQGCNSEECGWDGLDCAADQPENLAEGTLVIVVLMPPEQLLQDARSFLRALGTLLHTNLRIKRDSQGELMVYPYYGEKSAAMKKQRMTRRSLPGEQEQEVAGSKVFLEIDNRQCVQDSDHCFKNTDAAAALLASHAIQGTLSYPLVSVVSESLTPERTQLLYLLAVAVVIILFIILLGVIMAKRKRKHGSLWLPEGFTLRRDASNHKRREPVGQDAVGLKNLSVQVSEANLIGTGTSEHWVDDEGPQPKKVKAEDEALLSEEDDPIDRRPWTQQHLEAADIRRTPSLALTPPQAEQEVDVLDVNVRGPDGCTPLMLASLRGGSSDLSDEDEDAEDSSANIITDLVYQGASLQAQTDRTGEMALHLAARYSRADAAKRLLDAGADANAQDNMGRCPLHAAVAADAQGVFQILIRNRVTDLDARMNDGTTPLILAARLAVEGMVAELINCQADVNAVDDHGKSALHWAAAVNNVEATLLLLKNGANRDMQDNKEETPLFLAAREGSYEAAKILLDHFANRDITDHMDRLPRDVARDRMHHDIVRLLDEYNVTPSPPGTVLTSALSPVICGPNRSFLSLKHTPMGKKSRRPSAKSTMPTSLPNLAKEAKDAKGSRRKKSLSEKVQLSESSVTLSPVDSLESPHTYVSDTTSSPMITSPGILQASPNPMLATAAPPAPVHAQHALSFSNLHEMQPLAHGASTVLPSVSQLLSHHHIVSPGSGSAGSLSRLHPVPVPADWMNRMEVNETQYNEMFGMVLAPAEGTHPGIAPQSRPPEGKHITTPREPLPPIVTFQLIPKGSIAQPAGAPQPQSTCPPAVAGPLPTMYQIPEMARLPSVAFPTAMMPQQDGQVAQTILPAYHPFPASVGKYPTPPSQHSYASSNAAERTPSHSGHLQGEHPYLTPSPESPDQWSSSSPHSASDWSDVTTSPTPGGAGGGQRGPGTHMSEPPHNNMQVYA
The target of test [6] is Pro-neuregulin-1, membrane-bound isoform (Homo sapiens) (UniProt Q02297). Put plainly: small molecules binding neuregulin-1 protein – biochemical, small-molecule microarray, fluorescence 635/667, psychiatric disease protein project, primary screen (AID 1075).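 Note: score combines 667 nm spot fluorescence with signal to noise.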 Particulars: NRG1 binding, 635 nm fluorescence, higher = more signal.
Pro-neuregulin-1, membrane-bound isoform (Homo sapiens), sequence (Q02297 whole entry, looked up, the tested form may be a part, canonical isoform): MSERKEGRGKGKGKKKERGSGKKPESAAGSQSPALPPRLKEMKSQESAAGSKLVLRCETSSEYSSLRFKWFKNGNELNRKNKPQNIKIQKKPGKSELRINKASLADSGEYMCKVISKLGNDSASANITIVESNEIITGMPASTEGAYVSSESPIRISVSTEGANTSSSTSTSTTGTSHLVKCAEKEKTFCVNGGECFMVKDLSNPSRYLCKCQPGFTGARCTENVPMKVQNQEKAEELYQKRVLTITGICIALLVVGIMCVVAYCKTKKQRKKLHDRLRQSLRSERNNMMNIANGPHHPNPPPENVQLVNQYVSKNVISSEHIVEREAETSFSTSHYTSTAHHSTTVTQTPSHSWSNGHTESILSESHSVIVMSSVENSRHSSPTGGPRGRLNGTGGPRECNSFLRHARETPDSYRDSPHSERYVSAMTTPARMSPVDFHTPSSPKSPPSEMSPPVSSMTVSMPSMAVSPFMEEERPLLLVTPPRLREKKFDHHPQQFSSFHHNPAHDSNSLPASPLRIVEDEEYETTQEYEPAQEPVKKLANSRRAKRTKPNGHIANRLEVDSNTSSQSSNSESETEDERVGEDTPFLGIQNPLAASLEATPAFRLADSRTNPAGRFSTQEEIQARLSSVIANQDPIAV
The test system of test [7] is Neuregulin-1 EGF-like domain. Description: small molecules binding NRG1 EGF domain – biochemical, small-molecule microarray, 635 nm fluorescence, primary screen (AID 1081).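 Note: binding of the protein to compounds printed on small-molecule microarray slides.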 Particulars: higher = more signal.
Test [8] is described as follows: FRG1 expression reporter modulators in myotubes – cell-based, C2C12 myotubes, firefly/Renilla luciferase, luminescence, FRG1 inhibition for FSHD, primary screen (AID 1084). Particulars: FRG1 promoter luciferase, higher = more signal, called active from +8 up or from −8 down.
Test [9] can be described thus: small molecules captured by biotinylated probe aFST – biochemical, small-molecule microarray, fluorescence 635/667, stem cell growth factor project, primary screen (AID 1086).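 Note: score merges 667 nm fluorescence with signal-to-noise of each printed compound spot.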 Particulars: higher = more signal.
Test [10] in a line: binders of probe aHhip on microarray, primary screen, stem cell growth factor project, biochemical, small-molecule microarray, fluorescence 635/667 (AID 1087).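 Note: score merges spot fluorescence at 667nm with spot signal to noise ratio.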 Particulars: higher = more signal.

Active and inactive are the calls of the source.

As to `COCCCNC(=O)[C@@]1(c2ccc([N+](=O)[O-])cc2)CC(=O)N(C2CCCCC2)[C@@H]1c1ccc(CO)cc1`, the composite z-score is -1.19 in [1]; -0.655 in [2]; -0.248 in [3]; 0.174 in [4]; -0.243 in test [5]; 0.763 in test [6]. For the same compound, the figures for the composite z-score in [7], in test [9] and in test [10] were 1.39, -0.604 and -0.859, respectively. Further, the z-score in [8] was -0.912 (inactive).

As to `CCCC=C(CCC)[C@@H](NS(=O)(=O)c1ccc(-c2ccccc2)cc1)c1ccc(C(=O)OC)cc1`, the composite z-score in [1] is 0.184; in [2], -0.337; in test [3], -0.0363; in test [4], -0.198; in test [5] it was 0.268; in test [6] it was -0.33. Moreover, the composite z-score in test [7] was -0.656; in test [9] it was -0.212; in test [10], -0.0994. For the same compound, the z-score in test [8] was 1.55 (inactive).

Regarding `CC(C)[Si]1(C(C)C)OCc2cc(C3CC3)nc(-c3ccccc3)c21`, the composite z-score in [1] was 0.322; in [2] it was 0.598; in [3] it was -0.119; in test [4] it was -1.2; in test [5], -1.27; in test [6], -0.291. For the same compound, the results for the composite z-score in [7], in test [9] and in test [10] were -0.531, -0.135 and -0.261, respectively. Besides, in test [8], the z-score is -1.03 (inactive).

For the compound `CC(C)C[C@@H]1NC(=O)[C@H]2C[C@@H](C(=O)NCCCCCC[N+](C)(C)C)[C@@H](c3ccc(O)cc3)N2C1=O`, the composite z-score in test [1] was -0.332; in test [2], 0.64; in test [3] it was -0.189; in [4], -0.615; in [5] it was -0.471; in test [6] it was 1.77. The composite z-score in [7] was 1.41; in test [9], 0.0716; in [10], -0.0994. In test [8], the z-score was 2.82 (inactive).

Regarding `CO[C@H]1COC(=O)CC=C[C@H](C)COC(=O)[C@@H](OCc2ccccc2)C=C[C@@H]1C`, the composite z-score in test [1] was -0.938; in test [2] it was 2.14; in test [3], -0.317; in test [4] it was -1.11; in [5], -1.49; in test [6] it was 0.311. The composite z-score in test [7] is 0.958; in test [9] it was -0.0875; in test [10], -0.12. Besides, the z-score in test [8] was 0.236 (inactive).

Take `C#CCCCON=C1C[C@@H](O)[C@@H](O)[C@@H]2[C@@H]3C(=O)N(Cc4ccc5c(c4)OCO5)C(=O)[C@@H]3CC[C@@H]12`: the composite z-score is -0.158 in test [1]; -0.022 in test [2]; -0.0684 in test [3]; 0.456 in [4]; 0.204 in [5]; 0.166 in test [6]. Further, the composite z-score in test [7] came to 0.562; in [9] it was 0.351; in test [10] it was 0.0695. Moreover, the z-score in [8] is -0.177 (inactive).

As for `O=C1OCC=C[C@H]2OC34C=CCN(Cc5ccccc5)C(=O)[C@H]3N(CCO)C(=O)[C@@H]4[C@@H]12` (stereo not given in full), the composite z-score was 0.322 in test [1]; -0.0397 in test [2]; -0.149 in [3]; -0.387 in [4]; -0.338 in test [5]; 2.05 in test [6]. In addition, the composite z-score in test [7] was 0.699; in test [9], -0.331; in test [10], -0.236. Moreover, the z-score in test [8] is -0.019 (inactive).

For the compound `C=CC[C@@]12N=C(c3ccc(OCCCO)cc3)O[C@@H]1c1ccccc1CN(Cc1ccccc1)C2=O`, the composite z-score in test [1] is 1.36; in [2], 0.845; in test [3] it was -0.0043; in test [4], 0.245; in test [5], 0.477; in [6], 0.713. In addition, the composite z-score in test [7] was 1.16; in [9], 0.15; in [10], -0.138. Moreover, in test [8], the z-score was -4 (inactive).

As for `COCCOC(=O)N1C(=O)[C@@]2(c3cc(C#CCCO)ccc31)[C@H](c1ccc(O)cc1)N1[C@H](c3ccccc3)[C@H](c3ccccc3)OC(=O)[C@H]1[C@@H]2C(=O)Nc1nc2ccccc2s1`, the composite z-score in test [1] was -0.243; in test [2] it was 0.184; in [3] it was 0.0644; in test [4] it was 0.892; in [5] it was 1.25; in test [6], 0.227. In addition, the composite z-score in test [7] is 1.15; in [9], 0.293; in test [10], -0.16. In addition, the z-score in [8] was -0.205 (inactive).

On to `COc1ccc(NN2C(C(O)c3cc(OC)c(OC)c(OC)c3)C=CC3C(=O)N(C4CCCCC4)C(=O)C32)cc1` (stereo not given), for which the composite z-score in test [1] was 0.833; in [2] it was -0.194; in [3], 0.123; in test [4], 0.767; in test [5], 1.63; in test [6], 1.09. Further, the composite z-score came out at 1.07 in test [7], 1.51 in test [9] and 0.0734 in test [10]. Also, in test [8], the z-score was 1.02 (inactive).

For `C=CC[C@]1(C(N)=O)N=C(c2ccc(OCCCO)cc2)O[C@H]1c1ccccc1CN=[N+]=[N-]`, the composite z-score in test [1] is 1.12; in test [2] it was 1.36; in [3] it was -0.0881; in test [4], -0.333; in test [5], 0.0233; in [6], 1.87. Further, the composite z-score was 1.34 in [7], 0.326 in test [9] and -0.0994 in test [10]. Besides, the z-score in test [8] is 1.2 (inactive).

As for `CCN1C(C)=C(C(=O)OC)[C@@H](c2ccccc2)N2C(=O)[C@@]3(C(=O)OC)O[C@@]12[C@@H]1C(=O)CCC[C@@H]13`, the composite z-score is -0.65 in [1]; 0.33 in test [2]; -0.178 in [3]; 0.234 in test [4]; -0.334 in [5]; -0.307 in [6]. Further, the composite z-score in test [7] is 0.545; in [9], -0.183; in test [10], 0.351. Further, the z-score in test [8] was -0.765 (inactive).

For `COC(=O)[C@@]1(Cc2ccccc2)[C@H]2c3cc(C(=O)N4CCCC4)n(CCN4CNCC4=O)c3C[C@H]2CN1C(=O)c1ccccc1`, the composite z-score in test [1] was determined as 0.243; in test [2], 1.35; in test [3], 0.106; in test [4], 0.598; in [5], 1.4; in [6] it was 1.71. For the same compound, the composite z-score in test [7] is 1.37; in [9], 0.604; in test [10], 0.209. In test [8], the z-score is 1.41 (inactive).

Take `CO[C@H]1O[C@H](CO)[C@@H](OC(=O)CCc2ccccc2)[C@@H]2OC(=O)[C@H](Cc3cccc(Br)c3)C/C=C/C[C@@H](Cc3cccc(Br)c3)C(=O)O[C@@H]12`: the composite z-score is 0.617 in test [1]; 0.361 in test [2]; -0.139 in test [3]; -0.722 in [4]; -1.2 in test [5]; 0.964 in test [6]. The composite z-score in [7] was -0.0592; in test [9], 0.0729; in [10], -0.134. Also, the z-score in [8] was -2.01 (inactive).

As to `COC(=O)C1=C(C)N(Cc2ccccc2)c2c(C(=O)OC)c(C(=O)OC)c(C(=O)OC)c(=O)n2[C@@H]1c1ccccc1`, the composite z-score was -0.274 in [1]; 0.657 in [2]; -0.0181 in test [3]; 0.282 in test [4]; 0.898 in test [5]; 0.289 in [6]. The composite z-score in test [7] is 0.721; in test [9] it was 0.224; in test [10], -0.0994. The z-score in [8] is 0.365 (inactive).

For the compound `CO[C@H]1COC(=O)CC=C[C@@H](C)COC(=O)[C@@H](C)NC(=O)CC=C[C@@H]1C`, the composite z-score in [1] is -1.1; in test [2], 2.24; in [3] it was -0.138; in [4], -0.248; in [5], -0.604; in test [6], -0.907. The composite z-score in test [7] was -0.228; in test [9], 0.219; in test [10] it was 0.0274. For the same compound, in test [8], the z-score is -1.88 (inactive).
